Assay results from article PMC4336329 (PLoS ONE, 2015).
Out of some 310,000 compounds screened, about 14,000 (4.5%) showed an effect of 50% or more. The effect is printed as a negative number. This is one part of a sample in which strong results are shown more often than they occur.

Each compound was assayed against human ether-à-go-go-related gene (hERG) potassium channel (human, UniProt Q12809) (assay: primary screen, population patch clamp on CHO cells stably expressing hERG; higher = less effect of the substance).
Chain of human ether-à-go-go-related gene (hERG) potassium channel (Q12809 whole entry, looked up): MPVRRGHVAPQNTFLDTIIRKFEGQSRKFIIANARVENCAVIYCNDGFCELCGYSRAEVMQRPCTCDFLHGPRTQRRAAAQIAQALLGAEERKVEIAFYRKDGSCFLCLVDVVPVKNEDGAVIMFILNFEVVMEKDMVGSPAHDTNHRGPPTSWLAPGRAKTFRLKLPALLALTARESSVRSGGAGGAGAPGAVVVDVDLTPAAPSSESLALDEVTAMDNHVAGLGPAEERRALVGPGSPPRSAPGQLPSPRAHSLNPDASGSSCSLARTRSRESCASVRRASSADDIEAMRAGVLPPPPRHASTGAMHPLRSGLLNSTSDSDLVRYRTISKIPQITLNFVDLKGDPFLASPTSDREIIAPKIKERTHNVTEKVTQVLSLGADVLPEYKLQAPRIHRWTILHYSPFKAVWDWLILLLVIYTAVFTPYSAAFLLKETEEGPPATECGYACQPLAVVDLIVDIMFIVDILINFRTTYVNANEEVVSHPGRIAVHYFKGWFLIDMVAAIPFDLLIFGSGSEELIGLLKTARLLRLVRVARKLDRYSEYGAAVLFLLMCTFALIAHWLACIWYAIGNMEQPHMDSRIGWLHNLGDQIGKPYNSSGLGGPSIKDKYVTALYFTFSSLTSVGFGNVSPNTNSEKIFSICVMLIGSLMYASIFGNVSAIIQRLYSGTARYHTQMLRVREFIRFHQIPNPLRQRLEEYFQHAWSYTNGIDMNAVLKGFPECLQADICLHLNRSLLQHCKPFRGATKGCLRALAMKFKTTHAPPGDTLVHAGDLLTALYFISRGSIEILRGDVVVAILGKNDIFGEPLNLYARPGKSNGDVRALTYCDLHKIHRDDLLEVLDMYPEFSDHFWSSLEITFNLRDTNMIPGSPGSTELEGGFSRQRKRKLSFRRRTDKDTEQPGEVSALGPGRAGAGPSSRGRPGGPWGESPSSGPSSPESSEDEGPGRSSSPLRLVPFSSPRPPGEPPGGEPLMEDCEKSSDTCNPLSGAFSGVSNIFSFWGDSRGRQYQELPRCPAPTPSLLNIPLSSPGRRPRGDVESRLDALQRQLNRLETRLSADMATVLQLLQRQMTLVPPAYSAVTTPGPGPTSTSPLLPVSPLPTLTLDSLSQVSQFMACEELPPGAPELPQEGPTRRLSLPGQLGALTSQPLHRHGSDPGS
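Also: peak tail current of the secondary pulse compared with the same well before compound.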

| Compound | hERG current change (%, negative = inhibition) at 10uM |
| --- | --- |
| Cc1ccc(C)c(C(C)NC(=O)c2ccncc2)c1 (centres unmarked) | -7.4% |
| CC(C)Cn1c(N)c(C(=O)COC(=O)c2ccc(F)cc2)c(=O)n(C)c1=O | 17.1% |
| O=C(Cc1ccccc1)N/N=C/c1ccc(OCC(=O)Nc2ccccc2)cc1 | -14.2% |
| O=C(Nc1c(F)cc(F)cc1Br)c1cc(S(=O)(=O)N2CCN(c3ccccn3)CC2)ccc1F | -15.9% |
| Cc1cc(C)nc(Nc2ncn[nH]2)n1 | -73.3% |
| Fc1ccccc1N1CCN(c2nc(-c3cccs3)nc3ccccc23)CC1 | 8.57% |
| CC1CCN(CC(=O)n2c3c(c4ccccc42)CCCC3)CC1.Cl | 0.546% |
| CCCCn1c(NC(=O)c2ccc(Br)o2)c(C(=O)OCC)c2nc3ccccc3nc21 | -53.8% |
| COc1cccc(N(CC(=O)NC2CCCCC2)C(=O)CCCC(=O)Nc2ccccn2)c1 | 13.2% |
| COCc1c(C(=O)NCc2ccccc2CN2CCCC2)oc2ccccc12 | -66.4% |
| CC(C)[C@H](NC(=O)OCc1ccccc1)C(=O)OCc1cc(=O)oc2cc(O)ccc12 | -46.7% |
| O=C(NCc1ccco1)C1CCCN(S(=O)(=O)c2cccc3cccnc23)C1 (centres unmarked) | 0.148% |
| Cc1ccc(NC(=O)CSc2nnc(-c3ccoc3C)n2CCCN(C)C)cc1Cl | -69.3% |
| CCOC(=O)COc1c(OC)cc(Cl)cc1C1Nc2ccccc2C(=O)N1c1cccc(C)c1 (centres unmarked) | -8.45% |
| Clc1ccc(-c2ncc3ccccn23)cc1 | -4.95% |
| Cc1c(NC(=O)Cc2ccccc2)cccc1C(=O)NN1C(=O)c2ccccc2C1=O | -10.2% |
| Cc1ccc(CN(C)C(=O)c2ccccc2Sc2ccccc2C#N)cc1 | 23.4% |
| CCN(CC)C(=O)C1CCCN(C/C(C)=C/c2ccccc2)C1 (centres unmarked) | -30.7% |
| O=S(=O)(Nc1cccnc1)c1cc(Cl)ccc1Cl | 9.51% |
| CCOc1ccc(NC(=O)c2cccc3c2C(=O)N(Cc2cccnc2)C3)cc1 | -22% |
| CC(C)Cn1c(N)c(C(=O)COC(=O)/C=C/c2cccs2)c(=O)n(C)c1=O | -49.9% |
| COc1ccc(N2CC(C(=O)Nc3nc4ccc(S(C)(=O)=O)cc4s3)CC2=O)cc1 (centres unmarked) | 3.32% |

| Compound | hERG current change (%, negative = inhibition) at 10uM |
| --- | --- |
| Clc1c(-c2nnc3n2CCCCC3)sc2ccccc12 | -13.9% |
| CCOc1ccc(NC(=O)/C=C/c2ccccc2)c([N+](=O)[O-])c1 | -5.94% |
| C=CCNC(=O)/C(=C\C=C\c1ccccc1)NC(=O)c1ccccc1Cl | -49.7% |
| O=C(c1nc2ccccn2c1CNCCCn1cccn1)N1CCCC1 | -12.1% |
| Cc1cc(N2CCN(S(=O)(=O)c3ccc4ccccc4c3)CC2)n2ncnc2n1 | -77.7% |
| Cc1ccccc1CNC(=O)CCC(=O)N1CCOc2ccccc21 | 7.41% |
| Cc1cccc(N2CCN(C(=O)CNC(=O)c3ccccc3)CC2)c1C | -30.6% |
| CC1(C)N(OCc2ccccc2)C(=O)C(=O)N(OCc2ccccc2)C1(C)C | -6.11% |
| COCCNC(=O)C(=O)NCC1OCCN1S(=O)(=O)c1ccc(C)cc1 (centres unmarked) | 15.7% |
| O=S(=O)(c1ccc(Cl)cc1)N1CCC(c2nc3ccccc3[nH]2)CC1 | 1.05% |
| Clc1ccc(-n2nnnc2-c2ccccc2)cc1 | -0.933% |
| CC1(c2ccc(OC(F)F)cc2)NC(=O)N(CC(=O)Nc2ccc3c(c2)OCO3)C1=O (centres unmarked) | -36.5% |
| Cc1ccc(Nc2ncc(C(=O)NCCCN3CCN(C)CC3)c3ccccc23)cc1Cl | -61.1% |
| CCCCN(C)C(=S)Nc1ccc2nc(N3CCN(CC)CC3)cc(C)c2c1 | -78.9% |
| CN(C)C(=O)CCC(=O)N1CCCC(C(=O)c2ccc3c4c(cccc24)CC3)C1 (centres unmarked) | -20.2% |
| CC(C)c1ccc(/C=C2\SC(=S)N(CCC(=O)N3CCCCC3CCO)C2=O)cc1 (centres unmarked) | 20.3% |
| [Br-].c1ccc(-c2cn(-c3ccccc3)c3[n+]2CCCS3)cc1 | -3.51% |
| CN(CC(=O)Nc1ccc(F)cc1)C(=O)COc1ncnc2ccccc12 | -19.3% |
| CCOc1ccccc1C(=O)OCC(=O)NCCNC(=O)COC(=O)c1ccccc1OCC | 5.95% |
| CCN(CC)CCOC(=O)c1ccc(NC(=O)CCNC(=O)Cn2ccc3ccccc3c2=O)cc1 | 11.8% |
| Cc1occc1-c1nnc(SCC(=O)Nc2ccc3c(c2)OCO3)n1CC1CCCO1 (centres unmarked) | -2.13% |
| O=C(CNC(=O)c1ccco1)N/N=C/c1ccc(O)c([N+](=O)[O-])c1 | 29.1% |
